Laboratory results: PubChem BioAssay AID588397 (National Center for Advancing Translational Sciences (NCATS), 2011)
Where “and” joins values, the source holds several entries; their conditions need not be identical. Identical values can stand only once. The whole screen tested about 1,300 compounds, of which about 1,000 (77%) were called active. Not shown: some 7% with an inconclusive outcome. Calls follow the shape of the dose curve; as a rule, active = well fitted inhibition curve with a large enough effect; inconclusive = small, poorly fitted or top-dose-only effect; inactive = no such curve, though single readings can be large or run the other way. So high a share suggests a set chosen from earlier hits. Some of the results follow.

Assay: qHTS of small molecules that selectively kill Giardia lamblia: Hit Validation.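 Also: viability measured as ATP content by luminescence so killing lowers signal; trophozoites exposed to compounds for 48 h anaerobically at 37 °C; nearly all actives have a fitted effect of over 65% in size.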
Settings: Giardia lamblia trophozoite viability, dose-response; series mostly up to 38.3 µM
How it was run: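 Luminescent ATP signal served as the viability read-out, measured 15-30 min after adding ATP detection reagent to trophozoites that had been incubated with compounds for 48 hrs at 37 deg C anaerobically at 100 cells/well.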
Potency is read from the fitted curve at half-maximal effect.

| Structure (SMILES) | Potency |
| --- | --- |
| O=[N+]([O-])c1nn(-c2ccccc2)[n+]([O-])c1N1CCN(c2ccccc2)CC1 | 1.3 µM (active) |
| CC12CCC(C(=O)Nc3ncc([N+](=O)[O-])s3)(OC1=O)C2(C)C (stereo unspecified) | 0.206 µM (active) |
| Cc1ccc([N+](=O)[O-])cc1NC(=O)C1CCN(S(C)(=O)=O)CC1 | inactive |
| Cc1cccc(NC(=O)CN2C(=O)S/C(=C\c3ccc(O)c([N+](=O)[O-])c3)C2=O)c1 | 1.3 µM (active) |
| Cc1cccc(N=Nc2c(C)c(C#N)c(O)[nH]c2=O)c1 | 3.65 µM (active) |
| NC(=O)c1ccsc1NC(=O)c1ccc(N2CCCC2=O)cc1 | 2.59 µM (active) |
| O=C1CC(SC(=Nc2ccccc2)Nc2ccccc2)C(=O)N1c1cccc2ccccc12 (stereo unspecified) | inactive |
| O=C(Nc1ccc2oc(-c3ccncc3)nc2c1)c1ccc([N+](=O)[O-])o1 | 0.918 µM (active) |
| CC(OC(=O)c1ccc(Cl)nc1)C(=O)NC1CCCC1 (stereo unspecified) | inactive |
| CCCCC(=O)Nc1ncc([N+](=O)[O-])s1 | 0.23 µM (active) |
| CC(CC(=O)Nc1ncc([N+](=O)[O-])s1)c1ccccc1 (stereo unspecified) | 0.206 µM (active) |
| O=C(Nc1ccc(N2CCN(C(=O)c3ccc(Cl)cc3)CC2)cc1)c1ccc([N+](=O)[O-])o1 | 0.579 µM (active) |
| COc1ccc(OC)c2sc(N3CCN(C(=O)c4ccc([N+](=O)[O-])s4)CC3)nc12 | 2.59 µM (active) |
| O=C(Nc1ccc(N2CCN(Cc3ccccc3F)CC2)cc1)c1ccc([N+](=O)[O-])o1 | 1.16 µM (active) |
| Cc1ccc(OCC(=O)c2cc(C)n(-c3ccccc3)c2C)c([N+](=O)[O-])n1 | 0.516 µM (active) |
| CCN(CC)CC(=O)Nc1c(C)cccc1C | inactive |
| CC(C)(C)NC(=O)CCN(/N=C/c1ccc([N+](=O)[O-])o1)C1=NS(=O)(=O)c2ccccc21 | 1.16 µM (active) |
| O=[N+]([O-])/C(Cl)=C(/NCCO)C(Cl)=C(Cl)Cl | 0.259 µM (active) |
| COc1ccc2nc(N3CCN(C(=O)c4ccc([N+](=O)[O-])o4)CC3)sc2c1 | 1.83 µM (active) |
| COc1ccc(CC(=O)Nc2ncc([N+](=O)[O-])s2)cc1OC | 0.259 µM (active) |
| O=[N+]([O-])c1ccc(-c2ccn[nH]2)o1 | 0.0516 µM (active) |
| O=[n+]1c2c(n([O-])c3cc(Br)ccc31)CCC2 | 2.31 µM (active) |
| CC1CCCCC1NC(=O)NC(=O)COC(=O)c1cncc(Br)c1 (stereo unspecified) | inactive |

| Structure (SMILES) | Potency |
| --- | --- |
| Cc1ccc(-c2nc3ncccc3o2)cc1NC(=O)c1ccc([N+](=O)[O-])o1 | 0.918 µM (active) |
| CCOC(=O)C1=C(C)N=c2s/c(=C/c3cccc([N+](=O)[O-])c3O)c(=O)n2C1c1ccc(OC)cc1OC (stereo unspecified) | 1.83 µM (active) |
| O=C(Nc1nc2c(Cl)cccc2s1)c1ccc([N+](=O)[O-])o1 | 1.45 µM (active) |
| O=C(Nc1ccc(S(=O)(=O)N2CCCC2)cc1)c1ccc([N+](=O)[O-])o1 | 1.16 µM (active) |
| O=[N+]([O-])c1cc(S(=O)(=O)Nc2cccc(Cl)c2)ccc1N/N=C/c1ccc(N2CCOCC2)cc1 | 6.5 µM (active) |
| O=C(c1ccc2c3n(nc2c1)-c1ccccc1CO3)N1CCCCC1 | 2.31 µM (active) |
| COc1cccc(NC2c3ccccc3C(=O)N2Cc2ccco2)c1 (stereo unspecified) | inactive |
| COc1cc2c(cc1OC)CN(C(=O)c1ccc([N+](=O)[O-])o1)CC2 | 2.05 µM (active) |
| O=[N+]([O-])c1ccc(O/N=[N+](\[O-])N2CCCCC2)c([N+](=O)[O-])c1 | 5.16 µM (active) |
| Cc1ccccc1-c1nc2c(=O)n(C)c(=O)nc-2n(C)n1 | 0.115 µM (active) |
| CCOc1ccccc1NS(=O)(=O)c1c[nH]c(C(=O)OC)c1 | inactive |
| CC(C)(C)n1nc(-c2ccc(Cl)cc2)c2c(N)ncnc21 | 14.5 µM (active) |
| COc1ccc(CCNC(=O)CSc2ccsc2[N+](=O)[O-])cc1OC | 0.516 µM (active) |
| CC(=O)c1c(C)n([O-])c2ccc(C)cc2[n+]1=O | 0.41 µM (active) |
| CC(NC(=O)Cn1cc(Br)c([N+](=O)[O-])n1)c1ccccc1 (stereo unspecified) | 0.516 µM (active) |
| COCCCn1[nH]c2c3c(ccc2c1=O)C(=O)c1ccccc1C3=O | 1.03 µM (active) |
| O=C(NCC(c1ccc(F)cc1)N1CCOCC1)c1ccc([N+](=O)[O-])o1 (stereo unspecified) | 1.3 µM (active) |
| CN1C(=O)/C(=C/c2ccc(O)c([N+](=O)[O-])c2)N(C)C1=S | 3.26 µM (active) |
| COc1ccc(C(=O)c2c3ccc([N+](=O)[O-])cc3[n+]([O-])n2CCCN)cc1 | 7.29 µM (active) |
| Cc1ccc(OCc2ccc([N+](=O)[O-])cc2)c([N+](=O)[O-])n1 | 3.26 µM (active) |
| O=C1c2ccc3c4c(ccc(c24)C(=O)N1CCCCO)C(=O)N(CCCCO)C3=O | 1.83 µM (active) |
| O=C(Nc1ncc([N+](=O)[O-])s1)c1ccccc1Br | 0.206 µM (active) |
| COc1ccc(OCc2cc(C(=O)N(C)Cc3cc(C4CC4)n[nH]3)no2)c(Cl)c1 | inactive |

| Structure (SMILES) | Potency |
| --- | --- |
| CCC12CN3CC(CC)(CN(C1)C3c1ccc([N+](=O)[O-])o1)C2=O (stereo unspecified) | 4.1 µM (active) |
| Cc1ncc([N+](=O)[O-])n1CCN1C(=O)c2ccccc2C1=O | 0.65 µM (active) |
| O=C(NCc1nnnn1-c1ccc(F)cc1)c1ccc([N+](=O)[O-])o1 | 1.45 µM (active) |
| CC(OC(=O)c1ccc([N+](=O)[O-])s1)C(=O)NC1CCCCC1C (stereo unspecified) | 3.65 µM (active) |
| CC1CCN(c2ccc(-c3ccc(NC(=O)C(F)(F)F)cc3)nn2)CC1 | 1.83 µM (active) |
| Cc1ncc([N+](=O)[O-])n1CCOC(=O)NC(NCc1ccccc1Cl)C(Cl)(Cl)Cl (stereo unspecified) | 0.146 µM (active) |
| CCCCOc1ccc(C(=O)NCC(=O)NCCCn2nc(C)cc2C)cc1 | inactive |
| Cc1ncc([N+](=O)[O-])n1CC(O)CCl (stereo unspecified) | 1.16 µM (active) |
| CN(C(=O)CSc1nc2ccccc2c(=O)n1-c1ccc(F)cc1)C1CCS(=O)(=O)C1 (stereo unspecified) | inactive |
| Nc1nc(Cl)nc2c1ncn2C1CC(O)C(CO)O1 (stereo unspecified) | 0.115 µM (active) |
| COCCn1c(C)cc(/C=C2\NC(=S)N(C)C2=O)c1C | inactive |
| O=S(=O)(c1ccccc1)N1CCN(S(=O)(=O)c2ccccc2)CC1 | inactive |
| O=C(Nc1nccs1)c1cc([N+](=O)[O-])ccc1Cl | 2.59 µM (active) |
| O=[N+]([O-])c1ccc(/C=C/c2ccnc3ccccc23)c([N+](=O)[O-])c1 | 7.29 µM (active) |
| O=C1c2ccccc2C(=O)C1c1ccc2ccccc2n1 | 1.16 µM (active) and 1.63 µM (active) |
| CC(=O)N1CCN(c2ccc(NC(=O)c3ccc([N+](=O)[O-])o3)cc2Cl)CC1 | 1.45 µM (active) |
| COc1ccc(CNC(=O)COc2cccnc2[N+](=O)[O-])cc1 | 6.5 µM (active) |
| O=C(Nc1nc2cc3c(cc2s1)OCCO3)c1ccc([N+](=O)[O-])o1 | 0.579 µM (active) |
| CCc1ccc(C(=O)/C=C/c2ccc([N+](=O)[O-])o2)cc1 | 1.3 µM (active) |
| Cc1cc(C(=O)COc2cccnc2[N+](=O)[O-])c(C)n1Cc1ccco1 | 0.65 µM (active) |
| O=C1C(c2ccncc2)=C(O)c2ccccc21 | 9.18 µM (active) |
| CC(=O)c1c(C)n([O-])c2cc(F)c(F)cc2[n+]1=O | 4.1 µM (active) |
| C#CCOCCOCCOCCNc1nc(N2CCN(C(=O)[C@H](CCC(=O)O)n3cc([C@@H](N)CC(N)=O)nn3)CC2)nc(N2CCN(C(=O)[C@H](CCC(=O)O)n3cc([C@@H](N)CC(N)=O)nn3)CC2)n1 | inactive |

| Structure (SMILES) | Potency |
| --- | --- |
| CCN(CC)S(=O)(=O)c1ccc(N2CCCC2)c(NC(=O)c2ccc([N+](=O)[O-])o2)c1 | 1.45 µM (active) |
| COc1ccc2nc3cc(Cl)ccc3c(Nc3ccc(O)c(CN4CCN(C)CC4)c3)c2c1 | 10.3 µM (active) |
| [O-][n+]1c2ccccc2c2n1CCCN=C2c1ccc(Cl)cc1 | 1.3 µM (active) |
| COc1cc(C2Nc3ccccc3C(=O)N2c2ccc3c(c2)OCCO3)ccc1OCC(C)C (stereo unspecified) | 3.26 µM (active) |
| COC(=O)[C@]1(C)N[C@H](CN(C)S(=O)(=O)c2ccc(-c3ccccc3)cc2)[C@@H]2C(=O)N(C)C(=O)[C@@H]21 | inactive |
| Cc1ccc(C(=O)c2c3ccc(C(F)(F)F)cc3[n+]([O-])n2CCCN)cc1 | 1.03 µM (active) |
| O=C(CSc1nnc(NC(=O)c2ccccc2)s1)NCc1ccco1 | 4.6 µM (active) |
| CCOc1ccc(-n2c(C)c(C(C)=O)c3cc(O)ccc32)cc1 | inactive |
| COc1ccc(C(=O)c2c3ccccc3[n+]([O-])n2CCCN)cc1 | 1.03 µM (active) and 3.26 µM (active) |
| Clc1ccc2c(N/N=C/c3ccccc3Br)ccnc2c1 | 1.63 µM (active) |
| CN(C)c1ccc(N=Nc2ccccc2C(=O)O)cc1 | 0.29 µM (active) |
| O=C(O)C1CCN(c2ccccc2[N+](=O)[O-])CC1 | 5.79 µM (active) |
| NNC(=O)c1cccc(Cn2cc(Br)c([N+](=O)[O-])n2)c1 | 1.16 µM (active) |
| COC(=O)[C@@]1(Cc2ccc(OC)cc2)[C@H]2c3cc(C(=O)N4CCCC4)n(CCn4cc([N+](=O)[O-])nc4C)c3C[C@H]2CN1C(=O)c1ccccc1 | 0.206 µM (active) |
| CC(=O)c1cc(N2CCOCC2)ccc1[N+](=O)[O-] | 1.83 µM (active) |
| COc1ccc2c(c1)C1OCCC1C(c1ccco1)N2 (stereo unspecified) | 2.31 µM (active) |
| O=C(Cc1ccc(Br)cc1)Nc1ncc([N+](=O)[O-])s1 | 0.23 µM (active) |
| CC(Oc1ccccc1)C(=O)Nc1nnc(S(=O)(=O)N2CCCCCC2)s1 (stereo unspecified) | 5.16 µM (active) |
| Cc1cccc(CCN=c2c([N+](=O)[O-])nn(-c3ccccc3)n2O)c1 | 2.9 µM (active) |
| O=C(COc1ccccc1)N=C1SC2CS(=O)(=O)CC2N1c1ccccc1F (stereo unspecified) | inactive |
| N#Cc1sc(NCc2cccc(Cl)c2)nc1Cl | 23.1 µM (active) |
| CN1CCN(c2ccc(NC(=O)c3ccc4c(c3)OCCO4)cc2Cl)CC1 | 5.16 µM (active) |
